High-throughput results: PubChem, NMMLSC
Rab7 wt GTP bind = modulators of GTP binding to Rab7, primary screen, biochemical, wildtype, multiplex bead flow cytometry; Rab7 GTPase wild type (dog), Bodipy-FL-GTP binding; GST-Rab7 beads, fluorescent GTP binding; actives lie on both sides; untreated = 100%, excess cold GTP = 0%; GTP binding activity (percent of control), % at 10 µM; 0.055% of 190,000 active; AID 758, 2007;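 active = fluorescent GTP binding to Rab7 beads changed by at least 20 points from the 100% baseline, either direction, mostly lower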;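 note: median green fluorescence of bound Bodipy-FL-GTP per Rab7 bead population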
Rab2 wt GTP = modulators of GTP binding to Rab2A wildtype, primary screen, biochemical, dog, bead-based flow cytometry, multiplex | Ras-related protein Rab-2A (Canis lupus familiaris), P61105 | GST-Rab2 wt beads, Bodipy-GTP binding | GTP binding activity, % at 10 µM | 0.19% of 190,000 active;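 active = GTP binding activity at least 20 points away from 100%, either lowered or raised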
HRas wt GTP bind = modulators of GTP binding to HRas wildtype, primary screen, biochemical, bead-based flow cytometry, multiplex; GTP binding activity, % at 10 µM; GST-Ras wt beads, Bodipy-FL-GTP binding; actives lie on both sides; 0.14% of 190,000 active; AID 759, 2007;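 active = GTP binding activity at least 20% away from the 100% baseline, either lowered as inhibitor or raised as activator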
Rac1 mut GTP = GTP binding modulators of activated mutant Rac1, primary screen, biochemical, bead-based flow cytometry, multiplex, fluorescent GTP | Ras-related C3 botulinum toxin substrate 1 (Homo sapiens), P63000 | percent activity (GTP binding), % at 10 µM | AID 764, 2007 | 0.11% of 190,000 active | GST-Rac1 activated beads; actives lie on both sides; 100% means binding = to untreated wells;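 active = GTP binding at least 20 percentage points away from the 100% baseline, in either direction, so actives lie on both sides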
Cdc42 wt GTP = modulators of GTP binding to wildtype Cdc42, primary screen, biochemical, multiplex bead flow cytometry, Bodipy-GTP. Cell division control protein 42 homolog (Homo sapiens), P60953. percent activity (GTP binding), % at 10 µM. 0.2% of 190,000 active. GST-Cdc42 beads; actives lie on both sides;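 active = percent activity GTP binding at least 20 points away from the 100% baseline, either down as inhibitor or up as activator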;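 note: median bead fluorescence of bound Bodipy-FL-GTP at 100 nM; below 100% means less GTP binding so inhibitor and above means activator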
Target sequence (P60953 whole entry, looked up): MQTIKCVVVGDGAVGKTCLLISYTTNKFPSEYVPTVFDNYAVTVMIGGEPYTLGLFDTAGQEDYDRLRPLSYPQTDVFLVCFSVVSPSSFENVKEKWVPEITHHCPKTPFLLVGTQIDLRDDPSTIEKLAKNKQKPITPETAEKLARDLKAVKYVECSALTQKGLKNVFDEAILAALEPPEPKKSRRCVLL
Rac1 wt modul = wildtype Rac1 GTP binding modulators, primary screen, biochemical, GST-Rac1 beads, flow cytometry, multiplex; AID 757, 2007; GTP binding activity (% of control), % at 10 µM; fluorescent GTP binding; actives lie on both sides; 0 = cold GTP competed, 100 = untreated; 0.27% of 190,000 active; Ras-related C3 botulinum toxin substrate 1 (Homo sapiens), P63000;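 active = GTP binding activity at least 20 points away from the 100% control level, either lower or higher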
Each line names hits and unclear results; the compound was inactive in the other large screens. Hits are enriched below; roughly 0.37% of the tested compounds scored in any of these assays.

COc1cc(-c2nc3ccccn3c2/N=C/c2cc(OC)c(O)cc2Cl)ccc1O	none
COc1cc(/C=N/Nc2nnc3c(n2)[nH]c2ccccc23)ccc1O	Rab2 wt GTP 79.0
CCNC(=S)N=Nc1c(O)[nH]c2ccc([N+](=O)[O-])cc12	Rab2 wt GTP 65.0, HRas wt GTP bind 67.0, Cdc42 wt GTP 65.0, Rac1 wt modul 58.0
O=c1c2ccccc2nc2c3ccccc3c(NCc3cccnc3)nn12	Rab2 wt GTP 72, HRas wt GTP bind 75, Cdc42 wt GTP 72, Rac1 wt modul 69
CCOC(=O)C1(CCc2ccccc2)CCN(C(=O)[C@@H]2C[C@@H](C)NC(=S)N2)CC1	none
CCn1c(O)c(/C=C/C=C/C=Nc2ccccc2)sc1=S	none
